Laboratory results from paper PMC5700166.
Substitutions are numbered along the chain they refer to.

What was measured:
Assay in all cases: protein-binding microarray (PBM); PBM: ~300 nM protein, 6 mM HEPES pH 7.8, 80 mM KCl, 0.5 mM EDTA, 0.5 mM EGTA, 6% glycerol, 35 ng/ul poly-dIdC, 1% milk, 1 h, room temperature; Ap Aiptasia and Nv Nematostella (sea anemones) / Co Capsaspora / Aq Amphimedon (sponge) / Dm Drosophila / Hu human; RHD is the Rel homology domain; high values mean tight binding
Conditions in all cases: dsDNA, one strand shown
GST-Ap-NF-kB RHD = target: T1, GST-Ap-NF-kB RHD (Exaiptasia pallida (Aiptasia), UniProt A0A913YAJ5 2-422)
T1 sequence: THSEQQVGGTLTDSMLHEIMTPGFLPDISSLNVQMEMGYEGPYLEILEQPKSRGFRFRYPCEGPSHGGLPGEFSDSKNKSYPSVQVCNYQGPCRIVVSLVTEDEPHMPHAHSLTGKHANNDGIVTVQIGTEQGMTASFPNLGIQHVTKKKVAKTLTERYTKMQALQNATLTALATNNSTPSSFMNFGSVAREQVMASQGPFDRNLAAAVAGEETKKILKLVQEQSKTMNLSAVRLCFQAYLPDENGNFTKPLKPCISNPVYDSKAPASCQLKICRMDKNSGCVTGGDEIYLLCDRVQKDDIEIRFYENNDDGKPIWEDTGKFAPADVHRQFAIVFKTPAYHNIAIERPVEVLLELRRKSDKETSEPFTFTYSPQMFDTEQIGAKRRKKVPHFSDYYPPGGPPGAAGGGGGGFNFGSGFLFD

[1] = target: T2, GST-Nv-NF-kB (Cys allele) (Nematostella vectensis, UniProt E5G601 2-411)
T2 sequence: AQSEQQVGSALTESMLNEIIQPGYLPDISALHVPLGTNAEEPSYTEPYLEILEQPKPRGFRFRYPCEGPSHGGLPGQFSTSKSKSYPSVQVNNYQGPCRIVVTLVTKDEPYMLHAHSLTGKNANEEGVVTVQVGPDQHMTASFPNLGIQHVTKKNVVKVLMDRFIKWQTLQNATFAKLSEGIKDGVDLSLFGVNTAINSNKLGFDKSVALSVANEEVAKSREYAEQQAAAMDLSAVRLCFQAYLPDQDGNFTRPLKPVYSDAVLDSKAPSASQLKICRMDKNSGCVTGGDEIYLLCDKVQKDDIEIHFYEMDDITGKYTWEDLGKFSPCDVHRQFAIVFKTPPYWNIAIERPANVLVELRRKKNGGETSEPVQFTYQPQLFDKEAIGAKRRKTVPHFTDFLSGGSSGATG

[2] = target: T3, GST-Nv-NF-kB (Ser allele) (Nematostella vectensis, UniProt A7UNT2 2-411)
T3 sequence: T2 sequence with Q21R, C66S, S207N, E215Q, V217A, E225K, A268E, D399E

GST-Co-NF-kB = target: T4, GST-Co-NF-kB (Capsaspora owczarzaki, UniProt F1ARL5 200-546)
T4 sequence: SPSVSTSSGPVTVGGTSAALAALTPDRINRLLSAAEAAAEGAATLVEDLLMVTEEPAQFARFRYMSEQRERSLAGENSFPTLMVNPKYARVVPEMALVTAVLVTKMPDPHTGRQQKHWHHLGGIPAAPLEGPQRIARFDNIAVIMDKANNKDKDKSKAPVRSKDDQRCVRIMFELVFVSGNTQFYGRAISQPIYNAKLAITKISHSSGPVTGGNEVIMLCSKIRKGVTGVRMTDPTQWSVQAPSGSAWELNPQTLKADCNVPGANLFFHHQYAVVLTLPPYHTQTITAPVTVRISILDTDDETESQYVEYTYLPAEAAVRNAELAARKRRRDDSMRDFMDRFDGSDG

GST-Dm-Relish = target: T5, GST-Dm-Relish (Drosophila melanogaster, UniProt Q94527 99-473)
T5 sequence: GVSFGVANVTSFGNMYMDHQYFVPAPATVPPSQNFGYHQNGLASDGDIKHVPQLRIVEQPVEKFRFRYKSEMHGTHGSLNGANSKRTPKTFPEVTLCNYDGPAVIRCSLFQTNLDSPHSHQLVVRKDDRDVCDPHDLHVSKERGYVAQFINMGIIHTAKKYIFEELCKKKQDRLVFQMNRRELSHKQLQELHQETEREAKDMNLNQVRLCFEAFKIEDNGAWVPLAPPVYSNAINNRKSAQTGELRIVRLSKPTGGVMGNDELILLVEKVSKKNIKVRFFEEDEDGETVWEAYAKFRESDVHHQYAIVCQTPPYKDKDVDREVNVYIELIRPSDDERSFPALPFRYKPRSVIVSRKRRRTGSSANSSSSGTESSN

GST-Aq-NF-kB = target: T6, GST-Aq-NF-kB (Amphimedon queenslandica, UniProt A9Y5G7 2-389)
T6 sequence: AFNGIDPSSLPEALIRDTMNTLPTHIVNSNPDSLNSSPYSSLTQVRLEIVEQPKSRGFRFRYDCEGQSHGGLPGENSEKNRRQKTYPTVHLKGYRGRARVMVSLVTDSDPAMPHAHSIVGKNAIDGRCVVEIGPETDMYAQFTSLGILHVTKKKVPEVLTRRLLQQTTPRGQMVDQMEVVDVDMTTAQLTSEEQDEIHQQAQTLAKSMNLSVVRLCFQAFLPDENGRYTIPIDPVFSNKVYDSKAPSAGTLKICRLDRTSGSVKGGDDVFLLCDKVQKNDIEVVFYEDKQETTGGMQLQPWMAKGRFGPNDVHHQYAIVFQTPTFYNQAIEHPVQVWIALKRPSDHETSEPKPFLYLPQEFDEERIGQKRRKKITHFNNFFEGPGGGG

GST-Hu-p50 = GST-Hu-p50 (Homo sapiens, UniProt P19838 7-356)
Sequence of GST-Hu-p50 (P19838 7-356): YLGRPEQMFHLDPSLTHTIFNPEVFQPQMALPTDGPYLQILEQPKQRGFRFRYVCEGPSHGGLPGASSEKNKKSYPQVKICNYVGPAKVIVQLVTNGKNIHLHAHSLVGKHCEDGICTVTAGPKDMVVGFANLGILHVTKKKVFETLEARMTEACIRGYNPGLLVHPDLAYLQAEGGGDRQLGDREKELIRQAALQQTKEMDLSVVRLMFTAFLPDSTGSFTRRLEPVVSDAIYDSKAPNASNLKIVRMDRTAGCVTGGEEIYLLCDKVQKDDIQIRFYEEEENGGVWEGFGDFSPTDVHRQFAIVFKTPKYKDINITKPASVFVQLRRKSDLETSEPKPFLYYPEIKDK

Row | Sequence | binding signal (GST-Ap-NF-kB RHD) [z-score] | binding signal [1] [z-score] | binding signal [2] [z-score] | binding signal (GST-Co-NF-kB) [z-score] | binding signal (GST-Dm-Relish) [z-score] | binding signal (GST-Aq-NF-kB) [z-score] | binding signal (GST-Hu-p50) [z-score]
1 | CCGATTAACATCAGGGATCCCCCTGATGTTAATCGGGTCTTGATTCGCTTGACGCTGCTG | 12 | 10.2 | 9.22 | 5.15 | 11.1 | 10.3 | 6.45
2 | CCGATTAACATCAGGGGACTACCTGATGTTAATCGGGTCTTGATTCGCTTGACGCTGCTG | 7.56 | 5.88 | 4.89 | 2.47 | 7.3 | 7.36 | 4.79
3 | CCGATTAACATCAAAAACTCCCTTGATGTTAATCGGGTCTTGATTCGCTTGACGCTGCTG | 5.39 | 7.94 | 7 | 1.96 | 6.3 | 7.5 | 5.92
4 | CCGATTAACATCAAATTTCCCAATGATGTTAATCGGGTCTTGATTCGCTTGACGCTGCTG | 2.25 | 4.12 | 3.77 | 3.94 | 2.51 | 3.58 | 3.39
5 | CCGATTAACATCAAGGGGGAAACTGATGTTAATCGGGTCTTGATTCGCTTGACGCTGCTG | 7.59 | 7.46 | 9.77 | 8.9 | 4.03 | 5.71 | 7.63
6 | CCGATTAACATCAGGGAAATCTATGATGTTAATCGGGTCTTGATTCGCTTGACGCTGCTG | 3.65 | 5.31 | 6.44 | 4.52 | 1.64 | 4.71 | 4.1
7 | CCGATTAACATCAAAGTTTCCCCTGATGTTAATCGGGTCTTGATTCGCTTGACGCTGCTG | 7.96 | 9.57 | 12 | 10.6 | 5.37 | 7.26 | 6.85
8 | CCGATTAACATCAGGGGGGTACCTGATGTTAATCGGGTCTTGATTCGCTTGACGCTGCTG | 5.8 | 3.31 | 3.85 | 4.86 | 5.81 | 5.74 | 4.26
9 | CCGATTAACATCAAGGAGTTCCCTGATGTTAATCGGGTCTTGATTCGCTTGACGCTGCTG | 3.02 | 2.29 | 1.06 | 1.52 | 5.39 | 4.24 | 2.1
10 | CCGATTAACATCACAAAAGTCCCTGATGTTAATCGGGTCTTGATTCGCTTGACGCTGCTG | 7.21 | 9.22 | 9.85 | 2.27 | 7.55 | 7.54 | 6.52
11 | CCGATTAACATCAGGCTTTCCCCTGATGTTAATCGGGTCTTGATTCGCTTGACGCTGCTG | 6.49 | 7.29 | 7.71 | 4.87 | 7.38 | 7.22 | 4.79
12 | CCGATTAACATCAGGGAGTCCCCTGATGTTAATCGGGTCTTGATTCGCTTGACGCTGCTG | 10.9 | 8.88 | 7.04 | 4.05 | 10.7 | 9.35 | 6.52
13 | CCGATTAACATCAAGTTTTCCCCTGATGTTAATCGGGTCTTGATTCGCTTGACGCTGCTG | 8.03 | 8.76 | 11.2 | 10.3 | 6.09 | 6.59 | 6.59
14 | CCGATTAACATCAAAACATCCCCTGATGTTAATCGGGTCTTGATTCGCTTGACGCTGCTG | 6.41 | 8.11 | 8.22 | 4.63 | 8.65 | 7.07 | 5.91
15 | CCGATTAACATCAAAAATCCCCTTGATGTTAATCGGGTCTTGATTCGCTTGACGCTGCTG | 10.4 | 12.3 | 13.5 | 4.34 | 10.1 | 8.57 | 8.54
16 | CCGATTAACATCAGAACTTCCCCTGATGTTAATCGGGTCTTGATTCGCTTGACGCTGCTG | 7.33 | 9 | 7.95 | 6.75 | 7.85 | 7.57 | 6.4
17 | CCGATTAACATCAGGGGATGTACTGATGTTAATCGGGTCTTGATTCGCTTGACGCTGCTG | 4.43 | 4.79 | 5.58 | 3.02 | 9.92 | 5.33 | 4.4
18 | CCGATTAACATCAGATATTCCCATGATGTTAATCGGGTCTTGATTCGCTTGACGCTGCTG | 3.86 | 3.21 | 3.17 | 2.8 | 1.78 | 2.67 | 1.97
19 | CCGATTAACATCAAAAGTTCCCCTGATGTTAATCGGGTCTTGATTCGCTTGACGCTGCTG | 8.35 | 9.74 | 10.9 | 9.64 | 9.48 | 7.95 | 6.5
20 | CCGATTAACATCAAAAAAGCCCCTGATGTTAATCGGGTCTTGATTCGCTTGACGCTGCTG | 7.94 | 11.4 | 9.29 | 1.83 | 9.41 | 8.77 | 7.54
21 | CCGATTAACATCAGGGAACCCCCTGATGTTAATCGGGTCTTGATTCGCTTGACGCTGCTG | 13 | 11.8 | 10.7 | 3.7 | 11 | 11.1 | 7.62
22 | CCGATTAACATCACATAATCCCCTGATGTTAATCGGGTCTTGATTCGCTTGACGCTGCTG | 7.93 | 9.03 | 9.99 | 3.86 | 6.27 | 6.55 | 6.8
